Source: publication PMC8384837, “Expanding the binding specificity for RNA recognition by a PUF domain”
Residue numbers refer to the chain shown, from its start.

How the values were obtained:
Assay in all cases: yeast three-hybrid, YBZ-1, SC-Leu-His + 0.5 mM 3-AT, 4 days
Conditions in all cases: tags: N-Gal4 AD-HA kept; label: inside an RPR1-promoter hybrid RNA with tandem MS2 sites; ssRNA
[1] = target: PUM1 PUF domain R3-TRH (Homo sapiens, UniProt Q14671 828-1176, C935T;Q939H)
Outline: (§1)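 Repeat regions from input (SC-Leu) and selection (SC-Leu-His + 0.5 mM 3-AT) plates were PCR-amplified and Illumina-sequenced after four days of growth. The cells were strain YBZ-1 with a LexA–MS2 coat fusion and a HIS3 reporter, co-expressing Pumilio-1 PUF domain libraries and matching RNA elements from a centromeric plasmid. The interaction score is the log change in variant frequency from input to selection, taken in log2 with a pseudocount of 1 for absent variants.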

[2] = target: PUM1 PUF domain R3-VFF (Homo sapiens, UniProt Q14671 828-1176, C935V;R936F;Q939F)
Outline: as §1

[3] = target: PUM1 PUF domain R5-WHL (Homo sapiens, UniProt Q14671 828-1176, C1007W;R1008H;Q1011L)
Outline: as §1

[4] = target: T1, PUM1 PUF domain R6-SWV (Homo sapiens, UniProt Q14671 828-1176, N1043S;Y1044W;Q1047V)
T1 sequence: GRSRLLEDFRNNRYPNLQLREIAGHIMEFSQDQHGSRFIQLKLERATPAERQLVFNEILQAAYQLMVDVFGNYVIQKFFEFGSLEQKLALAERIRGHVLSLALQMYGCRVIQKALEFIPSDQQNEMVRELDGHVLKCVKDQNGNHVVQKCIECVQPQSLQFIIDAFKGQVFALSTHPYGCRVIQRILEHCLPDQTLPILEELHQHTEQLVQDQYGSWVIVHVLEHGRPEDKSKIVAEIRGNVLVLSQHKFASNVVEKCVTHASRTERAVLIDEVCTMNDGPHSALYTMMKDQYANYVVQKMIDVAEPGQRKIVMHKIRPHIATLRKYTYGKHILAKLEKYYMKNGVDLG
Outline: as §1

[5] = target: T2, PUM1 PUF domain R6-WWS (Homo sapiens, UniProt Q14671 828-1176, N1043W;Y1044W;Q1047S)
T2 sequence: T1 sequence with S216W, V220S
Outline: as §1

[6] = target: T3, PUM1 PUF domain R6-MWG (Homo sapiens, UniProt Q14671 828-1176, N1043M;Y1044W;Q1047G)
T3 sequence: T1 sequence with S216M, V220G
Outline: as §1

[7] = target: PUM1 PUF domain R4-CRL (Homo sapiens, UniProt Q14671 828-1176, N971C;H972R;Q975L)
Outline: as §1

[8] = target: PUM1 PUF domain R5-GRW (Homo sapiens, UniProt Q14671 828-1176, C1007G;Q1011W)
Outline: as §1

[9] = target: T4, PUM1 PUF domain R6-LWA (Homo sapiens, UniProt Q14671 828-1176, N1043L;Y1044W;Q1047A)
T4 sequence: T1 sequence with S216L, V220A
Outline: as §1

[10] = target: T5, PUM1 PUF domain R6-WWG (Homo sapiens, UniProt Q14671 828-1176, N1043W;Y1044W;Q1047G)
T5 sequence: T1 sequence with S216W, V220G
Outline: as §1

[11] = target: PUM1 PUF domain R4-NPA (Homo sapiens, UniProt Q14671 828-1176, H972P;Q975A)
PUM1 PUF domain R4-NPA, sequence (Q14671 828-1176 H972P/Q975A): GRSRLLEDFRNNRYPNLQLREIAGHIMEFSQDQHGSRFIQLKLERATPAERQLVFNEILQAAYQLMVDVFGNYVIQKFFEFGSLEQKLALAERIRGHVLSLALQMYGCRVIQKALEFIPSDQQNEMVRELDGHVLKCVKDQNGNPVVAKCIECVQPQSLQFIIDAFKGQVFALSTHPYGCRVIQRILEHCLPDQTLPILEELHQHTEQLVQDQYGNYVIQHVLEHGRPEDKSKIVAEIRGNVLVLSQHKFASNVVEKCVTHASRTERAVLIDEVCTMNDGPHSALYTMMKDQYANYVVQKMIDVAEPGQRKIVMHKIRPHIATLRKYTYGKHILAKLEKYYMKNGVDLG
Outline: as §1

[12] = target: PUM1 PUF domain R8-HWI (Homo sapiens, UniProt Q14671 828-1176, N1122H;Y1123W;Q1126I)
Outline: as §1

[13] = target: PUM1 PUF domain R5-GKN (Homo sapiens, UniProt Q14671 828-1176, C1007G;R1008K;Q1011N)
Outline: as §1

[14] = target: PUM1 PUF domain R3-FSK (Homo sapiens, UniProt Q14671 828-1176, C935F;R936S;Q939K)
Outline: as §1

[15] = target: PUM1 PUF domain R1-KGE (Homo sapiens, UniProt Q14671 828-1176, S863K;R864G;Q867E)
Outline: as §1

[16] = target: PUM1 PUF domain R1-RAN (Homo sapiens, UniProt Q14671 828-1176, S863R;R864A;Q867N)
Outline: as §1

[17] = target: PUM1 PUF domain R1-KLR (Homo sapiens, UniProt Q14671 828-1176, S863K;R864L;Q867R)
Outline: as §1

[18] = target: PUM1 PUF domain R1-KRY (Homo sapiens, UniProt Q14671 828-1176, S863K;Q867Y)
Outline: as §1

[19] = target: PUM1 PUF domain R1-GWE (Homo sapiens, UniProt Q14671 828-1176, S863G;R864W;Q867E)
Outline: as §1

[20] = target: PUM1 PUF domain R2-LLY (Homo sapiens, UniProt Q14671 828-1176, N899L;Y900L;Q903Y)
Outline: as §1

Sequence: GGCUAGAACUAGUGGAUCCCCCGGCGCCCGGCGGCUCGAGCCCGGGUAAGUGUAAUUAGUCUGCAUGCCGCCGGGCGCCAUGCCUGCAGGUCGACUCUAGAAAACAUG
- binding signal [1]: 1.56 log2 enrichment (interaction score)
- binding signal [2]: 4.71 log2 enrichment (interaction score)

Sequence: GGCUAGAACUAGUGGAUCCCCCGGCGCCCGGCGGCUCGAGCCCGGGUAAGUGUGAAUAGUCUGCAUGCCGCCGGGCGCCAUGCCUGCAGGUCGACUCUAGAAAACAUG
- binding signal [3]: 7.53 log2 enrichment (interaction score)

Sequence: GGCUAGAACUAGUGGAUCCCCCGGCGCCCGGCGGCUCGAGCCCGGGUAAGUGUAAAUAGUCUGCAUGCCGCCGGGCGCCAUGCCUGCAGGUCGACUCUAGAAAACAUG
- binding signal [4]: 1.05 log2 enrichment (interaction score)
- binding signal [5]: 3.36 log2 enrichment (interaction score)
- binding signal [6]: 3.83 log2 enrichment (interaction score)
- binding signal [7]: 5.64 log2 enrichment (interaction score)
- binding signal [8]: 2.31 log2 enrichment (interaction score)
- binding signal [9]: 4.92 log2 enrichment (interaction score)
- binding signal [10]: 4.79 log2 enrichment (interaction score)
- binding signal [1]: 4.48 log2 enrichment (interaction score)
- binding signal [11]: 1.59 log2 enrichment (interaction score)
- binding signal [12]: 3.85 log2 enrichment (interaction score)

Sequence: GGCUAGAACUAGUGGAUCCCCCGGCGCCCGGCGGCUCGAGCCCGGGUAAGUGUUAAUAGUCUGCAUGCCGCCGGGCGCCAUGCCUGCAGGUCGACUCUAGAAAACAUG
- binding signal [8]: 4.05 log2 enrichment (interaction score)
- binding signal [13]: 3.34 log2 enrichment (interaction score)

Sequence: GGCUAGAACUAGUGGAUCCCCCGGCGCCCGGCGGCUCGAGCCCGGGUAAGUGUAAGUAGUCUGCAUGCCGCCGGGCGCCAUGCCUGCAGGUCGACUCUAGAAAACAUG
- binding signal [14]: 4.08 log2 enrichment (interaction score)

Sequence: GGCUAGAACUAGUGGAUCCCCCGGCGCCCGGCGGCUCGAGCCCGGGUAAGUGUAAAUUGUCUGCAUGCCGCCGGGCGCCAUGCCUGCAGGUCGACUCUAGAAAACAUG
- binding signal [15]: 4.18 log2 enrichment (interaction score)
- binding signal [16]: 3.21 log2 enrichment (interaction score)
- binding signal [17]: 4.29 log2 enrichment (interaction score)
- binding signal [18]: 3.65 log2 enrichment (interaction score)

Sequence: GGCUAGAACUAGUGGAUCCCCCGGCGCCCGGCGGCUCGAGCCCGGGUAAGUGAAAAUAGUCUGCAUGCCGCCGGGCGCCAUGCCUGCAGGUCGACUCUAGAAAACAUG
- binding signal [4]: 2.26 log2 enrichment (interaction score)
- binding signal [9]: 3.04 log2 enrichment (interaction score)
- binding signal [10]: 2.56 log2 enrichment (interaction score)

Sequence: GGCUAGAACUAGUGGAUCCCCCGGCGCCCGGCGGCUCGAGCCCGGGUAAGUGUAAAUGGUCUGCAUGCCGCCGGGCGCCAUGCCUGCAGGUCGACUCUAGAAAACAUG
- binding signal [15]: 1.9 log2 enrichment (interaction score)
- binding signal [19]: 2.61 log2 enrichment (interaction score)

Sequence: GGCUAGAACUAGUGGAUCCCCCGGCGCCCGGCGGCUCGAGCCCGGGUAAGUGUCAAUAGUCUGCAUGCCGCCGGGCGCCAUGCCUGCAGGUCGACUCUAGAAAACAUG
- binding signal [3]: 2.9 log2 enrichment (interaction score)
- binding signal [13]: 1.57 log2 enrichment (interaction score)

Sequence: GGCUAGAACUAGUGGAUCCCCCGGCGCCCGGCGGCUCGAGCCCGGGUAAGUGUACAUAGUCUGCAUGCCGCCGGGCGCCAUGCCUGCAGGUCGACUCUAGAAAACAUG
- binding signal [11]: 0.72 log2 enrichment (interaction score)

Sequence: GGCUAGAACUAGUGGAUCCCCCGGCGCCCGGCGGCUCGAGCCCGGGUAAGUGUAAAUCGUCUGCAUGCCGCCGGGCGCCAUGCCUGCAGGUCGACUCUAGAAAACAUG
- binding signal [16]: 3.89 log2 enrichment (interaction score)

Sequence: GGCUAGAACUAGUGGAUCCCCCGGCGCCCGGCGGCUCGAGCCCGGGUAAGUGUAAAGAGUCUGCAUGCCGCCGGGCGCCAUGCCUGCAGGUCGACUCUAGAAAACAUG
- binding signal [20]: 2.22 log2 enrichment (interaction score)

Sequence: GGCUAGAACUAGUGGAUCCCCCGGCGCCCGGCGGCUCGAGCCCGGGUAAGUGUAUAUAGUCUGCAUGCCGCCGGGCGCCAUGCCUGCAGGUCGACUCUAGAAAACAUG
- binding signal [11]: 4 log2 enrichment (interaction score)
